In PubChem BioAssay AID485349 (National Center for Advancing Translational Sciences (NCATS), 2010):
About 620 (0.19%) of roughly 320,000 compounds were called active. For the sample, actives were picked, then their nearest neighbours and some compounds at random. Values without a mark were called inactive. Calls come from the whole dose curve; as a rule, active = well fitted activation curve with a large enough effect; inconclusive = small, poorly fitted or top-dose-only effect; inactive = no such curve, though single readings can be large or run the other way.

Experiment: qHTS Assay for Identifying a Potential Treatment of Ataxia-Telangiectasia; note: nearly all actives have a fitted effect of over 45% in size; for activation: % of control where 0% means no effect
Conditions: F2112 A-T fibroblasts, KAP-1 phosphorylation AlphaLISA, neocarzinostatin DNA damage 30 min before lysis; series mostly up to 57.5 µM; activation: at the top concentration
In short: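 hTERT-immortalized A-T patient fibroblasts (F2112), 500 cells/well in OPTI-MEM, 1% FBS, got compounds for 60 min, then NCS for 30 min at 37C. Lysates were then assayed for phospho-KAP-1 by AlphaLISA (anti-pKAP1 donor, anti-KAP1 acceptor beads), 6 hr at 25C.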
Potency is the fitted concentration of half-maximal effect.

Row | SMILES | activation | Potency
1 | COc1ccc(C2CC(c3cccs3)=NN2C(=O)CSc2nncs2)cc1OC (centres undefined) | -1.85% | 
2 | O=C(COC(=O)Cc1ccccc1F)NCCc1ccccc1 | 9.39% | 
3 | CCOC(=O)N1CCC(Nc2c(NCCCN3CCN(CC)CC3)c(=O)c2=O)CC1 | 0.0532% | 
4 | O=C(NCC1CCCO1)/C(=C\c1ccco1)NC(=O)c1ccccc1 (centres undefined) | 20.5% | 
5 | CCCS(=O)(=O)Nc1ccc(-c2cn3c(n2)SCC3)cc1 | 3.25% | 
6 | CC(=O)c1nc2ccccc2n1Cc1ccccc1 | 2.27% | 
7 | CCCN(CC(=O)NC(=O)NC1CCCCC1)CC(=O)Nc1cc(Cl)ccc1Cl | -4.08% | 
8 | C/C=C(/C)C(=O)Nc1cccc(C2=NOC3(C2)C[C@@H](C(N)=O)N(C(=O)C2(C)CC2)C3)c1 (some centres undefined) | 32.3% | 
9 | COc1ccc(C2=NN(c3ccccc3)C(c3cccs3)C2)cc1 (centres undefined) | 30.4% | 
10 | CC[C@]12c3[nH]c4cc(CCC(=O)N(C)C)ccc4c3CCN1C(=O)[C@@H](CC(=O)NCC13CC4CC(CC(C4)C1)C3)C[C@@H]2C(=O)N1CCN(C(=O)C2CC2)CC1 | 16.8% | 
11 | c1ccc2c(CCN3CCNC[C@H]3Cc3cccc4ccccc34)cccc2c1 | -2.42% | 
12 | CCN(C(=O)COC(=O)c1c(C)nn(-c2ccccc2)c1Cl)c1c(N)n(Cc2ccccc2)c(=O)[nH]c1=O | -3.48% | 
13 | Cc1ccccc1C1CC(c2cccs2)=NN1S(C)(=O)=O (centres undefined) | 2.2% | 
14 | COC(=O)[C@@]1(C)[C@H]2C(=O)N(Cc3ccccc3)C(=O)[C@H]2[C@H]2CN=C(SCC3CC3)N21 | 12.9% | 
15 | CN(C)CCCNC(=O)c1cc(C(=O)Cc2ccc(Cl)cc2)c[nH]1 | -3.26% | 
16 | COc1ccccc1N1N=C(c2cccs2)CC1c1ccccc1 (centres undefined) |  | 15.8 µM (active)
17 | C[C@@H]1CN([C@@H](C)CO)C(=O)c2cc(NC(=O)C3CC3)ccc2O[C@H]1CN(C)C | 8.61% | 
18 | OCCC1CN(Cc2cccn2-c2nccs2)CCN1CCc1ccccc1 (centres undefined) | -1.87% | 
19 | CC(Sc1nn(-c2ccc(Cl)cc2)c(=S)s1)C(=O)NCC1CCCO1 (centres undefined) | 1.57% | 
20 | COc1ccc(NC(=S)NCC2CCN(c3ccc(OC)cc3)C2)cc1 (centres undefined) | -10.3% | 
21 | CCN(CC)P(=O)(Nc1ccc(SC(F)F)cc1)c1ccc(N(C)C)cc1NC(=O)c1ccco1 (centres undefined) | 1.66% | 
22 | Cc1ccc(S(=O)(=O)N(C)C)cc1NC(=O)C(C)OC(=O)c1ccc2ccccc2n1 (centres undefined) | 6.37% | 
23 | O=C(NCc1cccs1)C1CCN(S(=O)(=O)c2ccc(Cl)cc2)CC1 | 6.91% | 
24 | CN(Cc1ccccc1)C(=O)COC(=O)/C=C/c1ccc2c(c1)OCO2 | 15.3% | 

Row | SMILES | activation | Potency
25 | Cc1cc(NS(=O)(=O)c2ccc(NC(=O)C(C)Oc3cccc(C)c3C)cc2)nc(C)n1 (centres undefined) | 1.45% | 
26 | Cn1c2cc(B(O)O)sc2c2cnn(Cc3ccccc3F)c(=O)c21 | -5.04% | 
27 | COc1ccc(C(C)NC(=S)NC2CCCCC2)cc1OC (centres undefined) | 7.74% | 
28 | COc1cc(/C=C/C(=O)OCC(=O)c2ccccc2)cc(OC)c1OC | 1.85% | 
29 | CCN(CC)C(=O)CSc1ncnc2c1cnn2-c1ccccc1 | -3.41% | 
30 | C=CCNC(=O)C12CC3CC(C1)CC(C(=O)NCC=C)(C3)C2 | -0.102% | 
31 | COc1ccc(OCc2nnc3n2N=C(c2ccccc2)C(CC(=O)O)S3)cc1 (centres undefined) | -6.02% | 
32 | CC(=O)C1=C(O)C(=O)N(c2ccc(S(N)(=O)=O)cc2)C1c1ccccc1F (centres undefined) | -0.685% | 
33 | O=C(O)c1ccc2c3c(cccc13)C(=O)N(OS(=O)(=O)c1ccccc1)C2=O | -0.483% | 
34 | CC(C)Cc1ccc(S(=O)(=O)N2CCN(C(=O)c3ccco3)CC2)cc1 | 6.31% | 
35 | Cc1nn(C)cc1N1C(=O)c2cccc3c(N)ccc(c23)C1=O | 26% | 
36 | CC[C@]12c3[nH]c4ccc(Cl)cc4c3CCN1C(=O)[C@@H](CC(=O)NCCCOC)C[C@@H]2C(=O)N1CCN(C(=O)c2ccco2)CC1 | -37.5% | 
37 | Fc1ccc(CNCc2ccc(Br)cc2)cc1 | 17.2% | 
38 | Cc1cc(C(C)(C)C)n2nc(C)c(-c3ccccc3)c2n1 | 27.3% | 
39 | CC(C)(C)c1cc2cccnc2n1Cc1cccc(F)c1 |  | 28.2 µM (active)
40 | O=C(COC(=O)/C=C/c1ccc2c(c1)OCO2)NC1CCS(=O)(=O)C1 (centres undefined) |  | 3.16 µM (active)
41 | CCOC(=O)C1=CN(Cc2ccc(Br)cc2)S(=O)(=O)NC1C (centres undefined) | -9.89% | 
42 | CC1CCCN(C(=O)c2ccc3c(c2)C(=O)N(CCC2=CCCCC2)C3=O)C1 (centres undefined) | -18.6% | 
43 | O=C(OCCN=C1NS(=O)(=O)c2ccccc21)c1cccc([N+](=O)[O-])c1 | 0.583% | 
44 | COCc1cc(C)nc2sc3c(=O)n(-c4cccc5ccccc45)nnc3c12 | -0.284% | 
45 | CC(Sc1ncnc2c1cnn2-c1ccccc1)C(=O)Nc1ccc(N2CCOCC2)cc1 (centres undefined) | 18.6% | 
46 | COc1ccc2[nH]c3c(c2c1)CCN1C(=O)C(CC(=O)NCCc2ccccn2)C[C@H](C(=O)N2CCOCC2)[C@@]31C (some centres undefined) | 10.7% | 
47 | CN1C(=O)c2cccc3c(N)ccc(c23)C1=O |  | 17.8 µM (active)
48 | CCN(CC)C(=O)[C@H]1C[C@H](CC(=O)NCC23CC4CC(CC(C4)C2)C3)C(=O)N2CCc3c([nH]c4cc(CCC(=O)N(C)C)ccc34)[C@]12C | 5.14% [at 11.5 µM] | 

Row | SMILES | activation | Potency
49 | Cc1cc(C)c2nc(N(CCN(C)C)C(=O)/C=C/c3cccs3)sc2c1 | 0.0598% | 
50 | O=C(NCc1ccco1)/C(=C/c1ccco1)NC(=O)c1ccccc1 | -8.8% | 
51 | CCOC(=O)N1CCC(Nc2c(NCCCN3CCN(c4ccc(OC)cc4)CC3)c(=O)c2=O)CC1 |  | 11.2 µM (active)
52 | O=C(Nc1ccccc1N1CCN(C(=O)c2ccccc2)CC1)c1ccco1 | 7.67% | 
53 | CC(C)(C)c1cc2cccnc2n1Cc1ccccc1 |  | 20 µM (active)
54 | CCOC(=O)c1c(CNCc2ccccc2F)c2sc(C)cc2n1C | 6.44% | 
55 | CN(Cc1cc2cc(F)ccc2[nH]1)Cc1nc(-c2cnccn2)no1 | 1.4% | 
56 | CC[C@]12c3[nH]c4ccc(Cl)cc4c3CCN1C(=O)[C@@H](CC(=O)NCCN1CCOCC1)C[C@@H]2C(=O)N1CCN(C(=O)C2CC2)CC1 | -2.31% | 
57 | CCCCn1nnnc1NCc1cc(OC)c(OC)c(OC)c1 | 3.86% | 
58 | N#CC(Cc1cc2ccccc2n1S(=O)(=O)c1ccccc1)OCc1ccccc1 (centres undefined) | 13.4% | 
59 | CCOc1ccc(N(CC(=O)Nc2ccccc2F)S(=O)(=O)c2c(C)[nH]c(=O)[nH]c2=O)cc1 | -6.74% | 
60 | C=C(C)Cn1c(C)cc(C)c(S(=O)(=O)c2ccccc2C)c1=O | 6.82% | 
61 | COc1ccc(-c2nc(CCNC(=O)c3ccc(Br)o3)cs2)cc1 | 11.6% | 
62 | CC(C)(C)[Si](OCC[C@@H]1C[C@@]1(C)[C@@H](NP(=O)(c1ccccc1)c1ccccc1)c1ccccc1)(c1ccccc1)c1ccccc1 | 0.777% | 
63 | C/C=C\C=C\C(=O)N1CC2(CC(c3cccc(NC(=O)/C(C)=C\C)c3)=NO2)C[C@H]1C(N)=O (some centres undefined) |  | 25.1 µM (active)
64 | O=C(COC(=O)Cn1cnc2ccccc2c1=O)NCc1ccccc1Cl | -0.0324% | 
65 | O=P(O)(CN1CCCCC1)CN1CCCCC1 | 6.95% | 
66 | CC[C@]12c3[nH]c4ccc(OC)cc4c3CCN1C(=O)C(CC(=O)NCc1ccco1)C[C@@H]2C(=O)N1CCN(C(=O)C2CC2)CC1 (some centres undefined) | 4.23% | 
67 | COc1ccc(C(F)(F)F)cc1N/C=C\c1nnnn1-c1ccc(C)cc1 | 7.4% | 
68 | CCCCNC(=O)CCn1nc(-c2ccc(Cl)cc2)ccc1=O | 7.06% | 
69 | O=C(COc1ccccc1Cl)N1N=C(c2cccs2)CC1c1ccco1 (centres undefined) | 10.1% | 
70 | COc1ccc(NC(=O)CN2CCN(S(=O)(=O)c3ccc(F)cc3)CC2)cc1Cl | 0.37% | 
71 | COc1ccc(C2CC(c3cccs3)=NN2C(=O)CCC(=O)O)cc1OC (centres undefined) | -10% | 
72 | CC/C=C/C(=O)N1CC2(CC(c3cccc(NC(=O)CC)c3)=NO2)C[C@H]1C(N)=O (some centres undefined) | 0% | 

Row | SMILES | activation | Potency
73 | O=C(c1ccccc1)N1N=C(c2ccccc2O)CC1c1ccc(Br)cc1 (centres undefined) |  | 17.8 µM (active)
74 | CSc1nnc(C2CCCN(CC(=O)Nc3ccccc3N3CCOCC3)C2)n1C(C)C (centres undefined) | -1.38% | 
75 | COc1ccc(C(CC(=O)c2ccccc2)S(=O)(=O)c2ccccc2)cc1 (centres undefined) | -6.21% | 
76 | Cc1ccc(C(=O)N/C(=C\c2ccco2)C(=O)NC2CCS(=O)(=O)C2)cc1 (centres undefined) |  | 10 µM (active)
77 | O=C(Nc1cccc2c1N(C(=O)c1ccco1)CCC2)c1ccco1 |  | 35.5 µM (active)
78 | Cc1ccc(C(=O)N/C(=C/c2cccs2)C(=O)N2CCCCC2)cc1 | 0.215% | 
79 | CCCCNC(=O)C(C)N(CCN(C)C)C(=O)CCCCCN1C(=O)NC(c2ccc(Cl)cc2)C(C(=O)OCc2ccccc2)=C1C (centres undefined) | 8.98% | 
80 | CC[C@@H]1Cc2cc(O)ccc2C2=C1c1ccc(O)cc1C[C@H]2CC | 14.8% | 
81 | O=c1o[nH]c(-c2ccccc2)c1N=Nc1c(F)cccc1Cl | -14.2% | 
82 | C#CCOCCOCCOCCNc1nc(N2CCN(C(=O)[C@H](CCC(=O)O)n3cc(C(N)CO)nn3)CC2)nc(N2CCN(C(=O)[C@H](CCCCN)n3cc(C(N)CC(C)C)nn3)CC2)n1 (some centres undefined) |  | 31.6 µM (active)
83 | C#CCOCCOCCOCCNc1nc(N2CCN(C(=O)[C@H](CO)n3cc([C@@H](N)C(C)C)nn3)CC2)nc(N2CCN(C(=O)[C@H](CCC(=O)O)n3cc([C@@H](N)[C@H](C)CC)nn3)CC2)n1 | 19.6% | 
84 | CC(C)N(C(=O)[C@H]1C[C@H](CC(=O)NC(C)(C)C)C(=O)N2CCc3c([nH]c4ccc(Cl)cc34)[C@]12C)C(C)C | -0.0292% | 
85 | CC(CCN1CCN=C1N(C)C)c1ccccc1 (centres undefined) | 3.24% | 
86 | CNC(=S)N1N=C(c2ccccc2)CC1c1ccc(Br)cc1 (centres undefined) | -12.5% | 
87 | C[C@H](NS(=O)(=O)c1ccc(Cl)cc1)C(=O)OCC(=O)N1CCOCC1 | 11.7% | 
88 | Cc1ccc(OCc2nnc(SC3CCc4ccccc4C3=O)n2C)cc1 (centres undefined) | 11.7% | 
89 | COc1ccc(N2CCC(CNC(=S)Nc3c(C)cccc3C)C2)cc1 (centres undefined) |  | 17.8 µM (active)
90 | CC(C)Sc1ncnc2c1cnn2-c1ccccc1 |  | 39.8 µM (active)
91 | Cc1cccc(-n2c(SCC(=O)Nc3cccc(S(=O)(=O)NC4=NCCCCC4)c3)nc3ccccc3c2=O)c1C | 5.49% | 
92 | N=c1ccn(CC(=O)NC(N)=O)c2ccccc12 | 6.18% | 
93 | COc1ccc(NC(=S)NCCN2CCC(C)CC2)cc1 | 0.379% | 
94 | COc1ccc(C2CC(c3cccs3)=NN2c2ccccc2)cc1 (centres undefined) |  | 28.2 µM (active)
